Results on 97 compounds are retold here after PubChem BioAssay AID777 (Sanford-Burnham Center for Chemical Genomics, 2007).

The whole screen tested about 96,000 compounds, of which about 19,000 (20%) were called active.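 How the source made its calls: active means blocking of liver enzyme CYP2C9 beyond about 50% at 5 µM (limit read from the data); inactive means the rest.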 Only a sample is shown.

Usually inhibition stands for the relative decrease from the control value, in per cent.

The test deals with Cytochrome P450 2C9 (Homo sapiens) (UniProt P11712). Kind of test: blockers of cytochrome P450 2C9 activity – biochemical, luminescence, ADME assay, primary screen (AID 777). The conditions noted are these: CYP2C9 Supersomes, luciferin-H conversion, at 5 µM, hits give high values.
Sequence of Cytochrome P450 2C9 (Homo sapiens) (P11712 whole entry, looked up): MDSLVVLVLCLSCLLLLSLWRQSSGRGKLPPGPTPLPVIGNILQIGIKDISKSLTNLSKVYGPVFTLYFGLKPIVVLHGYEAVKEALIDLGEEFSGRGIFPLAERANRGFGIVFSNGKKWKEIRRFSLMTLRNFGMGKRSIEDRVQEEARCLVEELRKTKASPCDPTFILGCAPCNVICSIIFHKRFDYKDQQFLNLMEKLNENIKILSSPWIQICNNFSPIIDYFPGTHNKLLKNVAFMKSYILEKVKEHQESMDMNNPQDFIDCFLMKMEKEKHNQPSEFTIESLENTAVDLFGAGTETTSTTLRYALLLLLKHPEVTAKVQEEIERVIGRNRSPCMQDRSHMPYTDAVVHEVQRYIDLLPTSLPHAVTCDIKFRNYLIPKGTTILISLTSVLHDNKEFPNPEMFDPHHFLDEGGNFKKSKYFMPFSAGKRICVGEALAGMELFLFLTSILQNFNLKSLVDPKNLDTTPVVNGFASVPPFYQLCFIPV
For the compound `Cc1ccc2[nH]c(=O)c(-c3nc4c(C)cccn4c3NCc3ccco3)cc2c1`, the inhibition was 13% (inactive).
The result for `CCc1ccc(-c2cc(C(=O)NCc3ccco3)c3ccccc3n2)s1` reads 39.4% (inactive); that for `COc1ccc(-n2c(SCC(=O)Nc3sc4c(c3C#N)CCCC4)nnc2-c2ccc(O)cc2)cc1`, 33.9% (inactive).
Under `O=C(CN(Cc1ccccc1)C(=O)c1ccc2c(c1)OCCO2)NCc1ccc2c(c1)OCO2` stands 50.2% (active); under `CC(=O)Nc1ccc(NC(=O)CN2CCCC(C)C2)c(Cl)c1` (configuration not stated), 18.3% (inactive); under `Cc1nn(C(C)CC(=O)O)c(C)c1C` (configuration not stated), -4.1% (inactive).
The result for `CCOC(=O)c1sc(NC(=O)C(CC)Sc2nccn2C)nc1C` (configuration not stated) reads 45.4% (inactive).
With `CCc1nnc(NS(=O)(=O)c2ccc(N=Cc3c(C)[nH]n(-c4ccc(C)cc4)c3=O)cc2)s1`, the inhibition was 17% (inactive).
The result for `O=C(Cn1cncn1)N/N=C/c1c2ccccc2cc2ccccc12` reads 63.7% (active).
For `CCS(=O)(=O)Nc1cc(C(=O)OC)ccc1C(=O)OC`, the inhibition is 37.5% (inactive).
For the compound `CC(C)(C)NC(=O)Cn1nnc(-c2ccccc2Cl)n1`, the inhibition is -42.7% (inactive).
The result for `CC1CCCCC1NC(=O)CCS(=O)(=O)c1cccc2nonc12` (configuration not stated) reads 7.9% (inactive); that for `Cc1cc(NC(=O)c2cnn3cccnc23)n(-c2ccccc2)n1`, 32% (inactive).
The result for `O=C(NC1CCCCC1)N1CCc2[nH]c3ccccc3c2C1` reads 27.9% (inactive).
The result for `CC1CCc2c(sc(NC(=O)c3ccc(Cn4cc(Br)cn4)o3)c2C(N)=O)C1` (configuration not stated) reads 81.5% (active); that for `O=C(NCc1cccs1)C1CCN(S(=O)(=O)c2ccc3c(c2)OCCO3)CC1`, -174% (inactive); that for `FC(F)(F)c1nc2ccccc2nc1N/N=C/c1ccc(Cl)cc1`, 21.3% (inactive).
On to `CC(=O)Nc1cccc(Oc2cc(C#N)c(C#N)cc2N2CCOCC2)c1`, for which the inhibition is 61.5% (active).
Under `Cc1c(NC(=O)c2cc(-c3ccc(Cl)s3)nc3ccccc23)c(=O)n(-c2ccccc2)n1C` stands 29.3% (inactive); under `COCCCn1c(Cc2csc(Nc3cccc(Cl)c3)n2)nnc1SCC(=O)OC1CCCCC1`, 44.3% (inactive); under `CN(C)/C=C(\C#N)C(=O)c1cccnc1Oc1cccc(F)c1`, 12.2% (inactive).
In the case of `CC(C)C(=O)Nc1cccc(C(=O)Nc2ccc3c(c2)OCO3)c1`, the inhibition is 57.2% (active).
For the compound `COc1cccc(N2CCN(C(=O)C3CCCN(S(=O)(=O)c4cnc[nH]4)C3)CC2)c1` (configuration not stated), the inhibition was 36.6% (inactive).
For `C=C(C)COc1ccc(-c2n[nH]c(C)c2-c2ccccc2OC)c(O)c1`, the inhibition is 54.9% (active).
The result for `CCN(CC)C(=O)CSc1nnc(C2CCCCC2)o1` reads 5.7% (inactive).
Under `COc1ccc2[nH]c3ccc(OC)cc3c2c1` stands 26.8% (inactive).
On to `C=CCn1c(COc2ccccc2)nnc1SCC(=O)NCC(=O)OCC`, for which the inhibition is -5.6% (inactive).
Under `Cc1cc(=O)n(C)c(=O)n1CCCNc1ccccc1` stands 11.2% (inactive).
In the case of `O=C(c1cccs1)N(C(=O)c1cccs1)c1ccccn1`, the inhibition is 21.5% (inactive).
The result for `CCC1CCCCN1CCCNC(=O)C1CCC(Cn2c(=O)[nH]c3ccccc3c2=O)CC1` (configuration not stated) reads 1.7% (inactive); that for `CCc1nc(N2CCN(c3nc(C)cc(C)n3)CC2)c2oc3ccccc3c2n1`, 11.3% (inactive); that for `COCCNC(=S)c1ccc(OC)cc1`, -13.3% (inactive).
The result for `c1cnc(NC2C3CC4CC(C3)CC2C4)nc1` (configuration not stated) reads 25.9% (inactive); that for `Cn1c(Cn2nnc3ccccc32)nnc1SCC(=O)c1ccccc1F`, 28.6% (inactive); that for `Cc1cc(C)nc(N(C#N)CC(=O)Nc2ccccc2)n1`, 7.1% (inactive).
The result for `CCOC(=O)C(CCOc1cccc(CC)c1)C(=O)OCC` reads 57% (active); that for `Cc1n[nH]c(=S)n1/N=C/c1ccc(Br)o1`, 4.5% (inactive).
Regarding `CCOC(=O)N1CCC(N(CCOC)C(=O)Nc2ccc(C)c(C)c2)CC1`, the inhibition was -10.6% (inactive).
Under `CCOC(=O)N1CCC(NC(=O)Cn2cc3c(n2)CCCCC3)CC1` stands -10.8% (inactive); under `Cn1c(=O)c2[nH]c(NCC3CCCO3)nc2n(-c2ccccc2)c1=O` (configuration not stated), 10.1% (inactive).
For `CCOC(=O)CSc1nccc(N(C)C)c1C#N`, the inhibition was -35% (inactive).
Consider `CCOc1ccc(NC(=O)N2CCN(CC)CC2)cc1`, for which the inhibition was -0.2% (inactive).
Under `Cc1ccc(C(=O)Nc2ccccc2C(=O)NC2CCCCC2)cc1S(=O)(=O)N1CCOCC1` stands 23.7% (inactive); under `C=CCOc1ccc(C2/C(=C(\O)c3c(C)[nH]c(C(=O)OC)c3C)C(=O)C(=O)N2CCN(C)C)cc1` (configuration not stated), -6.1% (inactive); under `O=c1c(-c2ccc3c(c2)OCCO3)c(C(F)(F)F)oc2cc(O)cc(O)c12`, 87.3% (active).
As for `O=S(=O)(NCc1ccccn1)c1ccc(F)cc1`, the inhibition is -1.3% (inactive).
Under `O=C(CN1CCOCC1)Nc1ccc(NC(=O)CN2CCOCC2)c(Cl)c1` stands -1.8% (inactive); under `O=C(CN(c1ccccc1)S(=O)(=O)c1ccc(Cl)cc1)Nc1ccccc1C(=O)N1CCCC1`, 92.2% (active); under `CCOc1ccc(NC(=O)CC2NCCNC2=O)cc1` (configuration not stated), -7% (inactive).
Take `CN(c1cccc(NC(=O)Nc2ccc(Cl)cc2)c1)S(C)(=O)=O`: the inhibition was 30.6% (inactive).
In the case of `CC(C)(C)NC(=O)NC(=O)COC(=O)Cn1c(C(F)(F)F)nc2ccccc21`, the inhibition is 43.9% (inactive).
Under `CC1(C)Cc2ccccc2-c2nnc(-c3cccc(O)c3)n21` stands -7.5% (inactive).
Under `Cc1csc(NC(=O)NC2(C(F)(F)F)Oc3ccccc3O2)n1` stands -6.5% (inactive); under `COc1cc(C(=O)NC(=S)NCc2ccco2)cc(OC)c1OC`, 18.9% (inactive); under `CCCCc1nc(NCCN)c(C#N)c2c1CSC(C)(C)C2`, 53.6% (active).
The result for `C=CCn1c(SCc2cc(C(=O)OC)c(C)o2)nnc1-c1ccncc1` reads 57.4% (active).
`CCCc1nnc(NC(=O)c2cccs2)s1`: the inhibition was 14.9% (inactive).
In the case of `COc1ccc(-c2nnc(SCC(=O)c3cccs3)o2)c(OC)c1`, the inhibition was 16.1% (inactive).
As to `Cc1ccc(C2=CSC3=NS(=O)(=O)CCN23)cc1C`, the inhibition was -9.4% (inactive).
The result for `c1ccc2c(c1)OCC(CNc1ncnc3nc[nH]c13)O2` (configuration not stated) reads 10.3% (inactive); that for `CCOC(=O)c1sc(NC(=O)CSc2ncccn2)c(C#N)c1C`, 45.3% (inactive).
The result for `COc1cccc(-c2nc3cc(C)ccc3o2)c1` reads 53.3% (active); that for `COC(=O)N1CN(C(=O)OC)CN(C(=O)OC)C1`, -12.2% (inactive).
Under `Cc1ccc(-c2csc(N(Cc3ccco3)C(=O)c3cccs3)n2)cc1` stands 91.6% (active); under `COc1cc(OC)cc(C(=O)NC2CCN(C(=O)N3c4ccccc4Sc4ccccc43)CC2)c1`, 41.4% (inactive); under `CSc1sc(C)cc1C1C(C#N)=C(N)N(c2cccnc2)C2=C1C(=O)CCC2` (configuration not stated), 23% (inactive).
Take `COc1ccc(-c2noc(-c3ccc(C)cc3)n2)cc1`: the inhibition was -13.8% (inactive).
Under `OC1CN=C2Sc3ccccc3N2C1` (configuration not stated) stands -6.8% (inactive).
Take `CCCC(NC(=O)c1ccccc1)c1nc2ccccc2n1Cc1ccc(C(=O)OC)o1` (configuration not stated): the inhibition is 14.1% (inactive).
Under `N/C(=N\c1nc2ccccc2o1)NC(=O)C(Cc1ccccc1)N1C(=O)c2ccccc2C1=O` (configuration not stated) stands 89.2% (active); under `CCOC(=O)Nc1ccc(NC(=O)OCC)cc1`, -16.2% (inactive); under `O=C(NC1(C(F)(F)F)N=C2SCCN2C1=O)c1ccco1` (configuration not stated), -10% (inactive).
Under `CCC(=O)Nc1ccccc1C(=O)N1CCN(Cc2ccccc2)CC1` stands 15.3% (inactive); under `CCCOC(=O)CC1C(=O)NCCN1Cc1ccc(F)cc1` (configuration not stated), 6.4% (inactive).
For the compound `CCCc1cc(-c2n[nH]c(=S)n2Cc2ccccc2)cs1`, the inhibition is 38.6% (inactive).
Under `CCOC(=O)N1CCN(Cc2oc(CO)cc(=O)c2O)CC1` stands -4.5% (inactive); under `CCOC(=O)c1[nH]c2c(c1C)C(=O)CC(c1ccc(N(C)C)cc1)C2` (configuration not stated), 36.2% (inactive).
On to `CCSc1nc(C)nc2c1oc1ccccc12`, for which the inhibition was 18.9% (inactive).
In the case of `CCC(=O)Nc1ccc2c(c1)nc(CCN1CCN(C)CC1)n2C`, the inhibition is 0.1% (inactive).
The result for `CCc1nnc(NC(=O)c2nc3nccc(C)n3n2)s1` reads 1.9% (inactive).
The result for `O=C(CN1C(=O)CC(c2ccccc2)=Nc2ccccc21)NC1CCCCC1` reads 52.3% (active).
The result for `O=C(Oc1ccccc1)Oc1ccc2c(c1)oc(=O)c1ccccc12` reads -55.2% (inactive).
As for `CSc1ccc(S(=O)(=O)NCc2ccc(Cl)cc2)cc1`, the inhibition was -49.2% (inactive).
In the case of `N#Cc1ccccc1-n1c(N)c(C(=O)N2CCCC2)sc1=S`, the inhibition is 69.3% (active).
The result for `c1ccc2c(c1)OCC(c1nn3cnnc3s1)O2` (configuration not stated) reads 7% (inactive); that for `CCOc1ccc2[nH]c(=O)c(C(c3nnnn3CCOC)N3CCOCC3)cc2c1` (configuration not stated), 6.5% (inactive).
Under `O=S(=O)(c1ccc2ccccc2c1)N1CCN(S(=O)(=O)N2CCOCC2)CC1` stands -53.6% (inactive).
The result for `O=C(COC(=O)c1ccccc1NC(=O)c1ccco1)Nc1ccc2c(c1)OC(F)(F)O2` reads 76.1% (active).
Turning to `COc1ccc(-c2nc(SCC(=O)N3CCOCC3)n[nH]2)cc1`, the inhibition was -9.6% (inactive).
The result for `Cc1ccc(S(=O)(=O)N2CCC(C(=O)N[C@@H](C)C(=O)NCCc3ccccc3)CC2)cc1` reads -25.2% (inactive).
Regarding `CCC(Oc1ccccc1)C(=O)NCc1cccnc1` (configuration not stated), the inhibition was 8.8% (inactive).
Under `COc1ccc(CCNC(=O)CSc2nnc(CNC(=O)c3cccs3)o2)cc1OC` stands 17.8% (inactive); under `CCOC(=O)C1CCN(C(=O)Nc2ccc(Cl)cc2)CC1`, 53.3% (active); under `Cc1cccc(-n2c(N)c(C(=O)N3CCN(C)CC3)sc2=S)c1`, 19.9% (inactive).
Under `C=CCn1c(C(C)NC(=O)CC)nc2ccccc21` (configuration not stated) stands -3.6% (inactive); under `CCc1c(C)nc2cc(-c3cccs3)[nH]n2c1=O`, 30.3% (inactive); under `NC(=O)Cn1c(=O)oc2ccccc21`, -13.8% (inactive).
